Screening data deposited in PubChem BioAssay by several laboratories.
Hits are enriched below; roughly 1.8% of the tested compounds scored in any of these assays.
TLR4 MyD88 comp = inhibitors of human TLR4-MyD88 binding; 200,000 tested, 0.18% active; inhibition, % at 8.4 µM; HeLa CL3-4 TLR4/MyD88 BLA complementation, FRET ratio; AID 861; O00206+Q99836; in the data active = inhibition above about 25%
LANA-H2B inh = blocks KSHV LANA binding to histone H2A/H2B. cell-free LANA-H2A/H2B peptide, fluorescence polarization. inhibition, % (no concentration beside the values). 320,000 tested, 0.6% active. AID 2629; in the data active = inhibition mostly above about 10%, no sharp cut-off; inactive = mostly below about 6.7%
NOD2 RIPK2 PPI = blocks binding of human NOD2 to RIPK2; CHO BLA complementation NOD2-RIPK2, CCF4 ratio; inhibition, % at 4.98 µM; 360,000 tested, 0.38% active; AID 624267; in the data active = inhibition above about 21%
TLR9-MyD88 inh = TLR9-MyD88 interaction inhibition; Q9NR96+Q99836; CHO BLA complementation TLR9-MyD88, CCF4 FRET ratio; inhibition, % at 4.98 µM; 340,000 tested, 0.21% active; AID 504734;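 active = inhibition above the mean over all tested compounds plus 3 SD, cut at about 21% in these data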
Rtt109 Vps75 = blocks Candida albicans Rtt109/Vps75 acetyltransferase activity | purified Rtt109/Vps75, ThioGlo CoA-SH fluorescence, 4 h | inhibition, % at 34.9 µM | 330,000 tested, 0.16% active | AID 540336;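 active = inhibition of at least 50% in every replicate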
HTR2A ag = agonists of mouse serotonin 5-HT2A receptor (HTR2A); P35363; CHO-K1 mHTR2A beta-arrestin complementation, luminescence; percent of 30 µM serotonin response; activation, % at 7.6 µM; 360,000 tested, 0.66% active; AID 624169;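 active = activation above a run cutoff, the mean activation of all tested compounds plus 3 SD, cut at about 14% in these data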
TLR4-MyD88 conf = TLR4-MyD88 interaction inhibition confirmed | shares compounds with TLR4 MyD88 comp | HeLa CL3-4 BLA complementation, CCF4 FRET ratio | inhibition, % at 8.4 µM | 350 tested, 50% active | AID 941;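 active = mean inhibition across three repeat runs above about 25% carried over from the earlier screen, limit read from the data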
BLA inhibitor ct = counter-screen for TLR4-MyD88 inhibitors: beta-lactamase reporter inhibitors | 350 tested, 63% active | shares compounds with TLR4 MyD88 comp | HeLa BLA reporter, CCF4 FRET ratio | inhibition, % at 8.4 µM | AID 1237;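 active = mean inhibition over three repeats above about 26% taken from the earlier screen, limit read from the data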;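 note: HeLa cells stably expressing beta-lactamase reporter as counterscreen for TLR4-MyD88 inhibitors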
TLR9-MyD88 cf = TLR9-MyD88 interaction inhibition, confirmation | shares compounds with TLR9-MyD88 inh | CHO TLR9/MyD88 BLA complementation, CCF4 FRET ratio | inhibition, % at 4.98 µM | AID 540250 | 680 tested, 51% active;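 active = mean inhibition across three repeats above about 21% taken from the earlier screen, limit read from the data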;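 note: blue over green emission ratio reports constitutive TLR9 MyD88 association via BLA complementation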
BLA counter-1 = non-selective beta-lactamase inhibitors in TLR9-MyD88 counter-screen; inhibition, % at 4.98 µM; shares compounds with TLR9-MyD88 inh; CHO-BLA cells, CCF4 FRET ratio, BLA reporter; 680 tested, 7% active;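 active = mean inhibition above a 50% cutoff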;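 note: counterscreen of TLR9-MyD88 hits on CMV-driven BLA in CHO-K1 cells; higher means less blue over green ratio so more BLA blockade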
TLR9 CHO tox = counter-screen for TLR9-MyD88 inhibitors: cytotoxicity in CHO cells | shares compounds with TLR9-MyD88 inh | luminescence | inhibition, % at 4.98 µM | 680 tested, 39% active | AID 588336; in the data active = inhibition above about 11%
MOR ag counter = activates human mu opioid receptor in HTR2A counterscreen. shares compounds with HTR2A ag. 2,300 tested, 5.3% active. activation, % at 9.3 µM. U2OS OPRM1 beta-arrestin PathHunter, luminescence; DMSO 0%, DAMGO 9.3 µM 100%;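 active = mean activation above the mean of DMSO-only wells plus 3 SD, cut at about 0.5% in these data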
m5-HT2A ag conf = confirmation of mouse HTR2A serotonin receptor agonists. shares compounds with HTR2A ag. CHO-K1 PathHunter beta-arrestin recruitment, luminescence; DMSO 0%, 30 µM serotonin 100%. activation, % at 7.6 µM. 2,300 tested, 19% active;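 active = mean activation across triplicates above the hit threshold derived in the original primary screen, cut at about 15% in these data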
NOD2-RIPK2 conf = confirmation of human NOD2-RIPK2 interaction inhibitors; shares compounds with NOD2 RIPK2 PPI; CHO cells, NOD2-RIPK2 BLA complementation, CCF4 FRET; inhibition, % at 4.98 µM; 1,200 tested, 70% active; AID 624370;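 active = mean inhibition across replicates above a set limit taken from the earlier primary screen, cut at about 21% in these data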
BLA counter-2 = NOD2-RIPK2 counterscreen BLA reporter activity; shares compounds with NOD2 RIPK2 PPI; CHO BLA reporter, CCF4 FRET ratio; inhibition, % at 4.98 µM; 1,200 tested, 57% active; AID 624371;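 active = mean inhibition above the low-control mean inhibition plus three low-control SD, cut at about 11% in these data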
A number is an active result; - = inactive; . = no result given.

SMILES | TLR4 MyD88 comp | LANA-H2B inh | NOD2 RIPK2 PPI | TLR9-MyD88 inh | Rtt109 Vps75 | HTR2A ag | TLR4-MyD88 conf | BLA inhibitor ct | TLR9-MyD88 cf | BLA counter-1 | TLR9 CHO tox | NOD2-RIPK2 conf | BLA counter-2 | others
COC(=O)[C@@]1(C(C)C)N=C(c2cc(OC)c(OC)c(OC)c2)[C@]2(O1)C(=O)N(Cc1ccc(OC)cc1)c1ccc(Br)cc12 | . | . | - | . | . | - | . | . | . | . | . | . | .
O=C(OCCN1C(=O)c2cccc3c(N4CCOCC4)ccc(c23)C1=O)c1ccc(Cl)cc1Cl | 40 | 30 | - | 38 | - | - | 58 | 86 | 68 | 69 | 29 | . | .
C/C(=N\Nc1ccc([N+](=O)[O-])cc1)c1ccco1 | 29 | - | 25 | 30 | - | - | 27 | 42 | - | - | - | 36 | 41
COc1ccc(NC(=O)CSc2nc3ccccc3c(=O)n2CCNC(C)=O)c(OC)c1 | - | - | - | - | - | - | . | . | . | . | . | . | .
Cc1ccc(CNS(=O)(=O)c2ccc(-n3cnnn3)c(C)c2)cc1 | . | - | - | - | - | - | . | . | . | . | . | . | .
Cn1c(-c2c(N)n(C3CCCC3)c3nc4ccccc4nc23)nc2ccccc21 | 68 | - | 29 | 40 | - | - | 69 | 96 | . | . | . | 78 | 83
Nc1cccc2c1C(=O)N(CC(=O)NC13CC4CC(CC(C4)C1)C3)C2=O | 31 | - | 39 | - | - | - | - | 37 | . | . | . | 44 | 47
COc1cc(NC(=O)c2ccc3c(SCC(=O)O)c4c(nc3c2)CCC4)cc(OC)c1OC | . | - | - | - | - | - | . | . | . | . | . | . | .
CC(=O)Nc1nc2n(n1)C(c1ccc(F)cc1)C=C(c1ccccc1)N2 (stereo unspecified) | 34 | - | 41 | 41 | - | - | 36 | 56 | - | - | - | - | -
O=[N+]([O-])c1ccc2nc(SCc3ccccc3Cl)sc2c1 | - | - | - | - | - | - | . | . | . | . | . | . | .
COc1ccc(Cc2n[nH]c(=S)n2-c2cc(C)ccc2C)cc1OC | . | . | - | . | . | - | . | . | . | . | . | . | .
CCN1/C(=C/C=C/c2oc3ccc(-c4ccccc4)cc3[n+]2CC)Oc2ccc(-c3ccccc3)cc21 | 40 | - | 47 | 25 | - | - | 35 | 57 | 25 | - | 69 | 67 | 57
Nc1c(C(=O)Nc2nc3ccccc3s2)sc2nc(-c3cccs3)ccc12 | 65 | - | - | 25 | - | - | 48 | 77 | 48 | - | 42 | . | .
O=[N+]([O-])c1ccc(-c2ccc(/C=N/Nc3nc(NCc4ccccc4)nc(N4CCOCC4)n3)o2)cc1 | 55 | - | - | 36 | - | - | 47 | 76 | 29 | - | - | . | .
OCCCc1nc2n(n1)C(c1ccccc1)C=C(c1ccccc1)N2 (stereo unspecified) | 35 | - | 64 | 40 | - | - | 28 | 50 | 32 | - | - | . | .
O=C(CN(c1cccc([N+](=O)[O-])c1)S(=O)(=O)c1ccccc1)NCc1cccnc1 | . | - | - | - | - | - | . | . | . | . | . | . | .
Cn1c(-c2c(N)n(CCCc3ccccc3)c3nc4ccccc4nc23)nc2ccccc21 | 48 | . | 58 | 32 | - | - | 54 | 86 | 62 | 63 | - | 79 | 80
CCCN(CCC)CC(O)Cn1cc(/C=C/C(=O)c2cccs2)c2ccccc21 (stereo unspecified) | 39 | . | 39 | 40 | - | - | 32 | 63 | 21 | - | - | 46 | 44
O=C(COc1ccccc1Cl)Nc1ccc2[nH]c(=O)[nH]c2c1 | . | . | - | - | - | - | . | . | . | . | . | . | .
CCc1ccc(/C(C)=N\Nc2ccc([N+](=O)[O-])cc2)cc1 | 32 | - | 30 | 31 | - | - | 32 | 55 | 23 | - | - | 41 | 46
CCN(CC)c1ccc(-c2nc3cnccn3c2NC2CCCC2)cc1 | 52 | - | 22 | 36 | - | - | 31 | 61 | 37 | - | - | 56 | 66
Cn1c(-c2c(N)n(CCc3ccccc3)c3nc4ccccc4nc23)nc2ccccc21 | 69 | - | 69 | 61 | - | - | 51 | 84 | 55 | 56 | - | 73 | 75
CC/C(=N\Nc1ccc([N+](=O)[O-])cc1)c1ccccc1 | 31 | - | 27 | 22 | - | - | - | 35 | - | - | - | 38 | 40
O=c1c2ccccc2nc(/C=C/c2c[nH]c3ccccc23)n1CCO | 26 | - | - | - | - | 15 | - | - | . | . | . | . | . | MOR ag counter=-;m5-HT2A ag conf=-
CC(=O)NCCNC(=O)C1(C)Cc2c(-c3ccc(NC(C)=O)cc3)ccnc2O1 (stereo unspecified) | . | . | - | . | . | - | . | . | . | . | . | . | .
SMILES | TLR4 MyD88 comp | LANA-H2B inh | NOD2 RIPK2 PPI | TLR9-MyD88 inh | Rtt109 Vps75 | HTR2A ag | TLR4-MyD88 conf | BLA inhibitor ct | TLR9-MyD88 cf | BLA counter-1 | TLR9 CHO tox | NOD2-RIPK2 conf | BLA counter-2 | others
CCc1noc(C)c1C(=O)NNC(=O)c1ccc(N(CC)CC)cc1 | . | - | - | - | - | - | . | . | . | . | . | . | .
COCCCN1C(=O)C(CC(=O)NCc2cccs2)CC(C(=O)N(C(C)C)C(C)C)=C1C (stereo unspecified) | . | . | - | . | . | - | . | . | . | . | . | . | .
Cc1ccccc1Nc1nc(N)nc(COC(=O)CCS(=O)(=O)c2ccc(Cl)cc2)n1 | . | . | - | - | - | - | . | . | . | . | . | . | .
COc1ccc(CN2C(=O)CSCC2(C)C(=O)Nc2c(C)cccc2C)cc1OC (stereo unspecified) | . | . | - | . | . | - | . | . | . | . | . | . | .
O=C(/C=C/c1c[nH]c2ccccc12)c1cccc2ccccc12 | 33 | - | - | 36 | - | - | - | 47 | 23 | - | - | . | .
O=c1c2cc(F)ccc2sn1-c1ccccc1Cl | . | . | - | - | . | - | . | . | . | . | . | . | .
